± gives the standard deviation of the averaged measurements.
Key:
DLD1 [1] = assay: cell viability (CellTiter-Glo) relative to plate median (fraction of plate median); higher = more viable cells; conditions: 5 µM; treatment time 24 h; reporter: 7TFP
Procedure, shortened: (§1)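 Each entry is a luminescence signal normalised to the plate median, averaged over independent replicates. The replicate count was two, and the cells were colorectal cancer lines with stable lentiviral TCF/Wnt firefly luciferase reporters exposed to library compounds at a final 5 µM for 24 h. Firefly luciferase and CellTiterGlo were measured on parallel plates.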

HCT116 = assay: as above; conditions: 5 µM; treatment time 24 h; reporter: TCF4/Wnt
Procedure, shortened: as §1

SW480 [2] = assay: as above; conditions: 5 µM; treatment time 24 h; reporter: 7TFP
Procedure, shortened: as §1

DLD1 [3] = assay: TCF/Wnt firefly luciferase reporter signal relative to plate median (fraction of plate median); higher = higher Wnt reporter signal; conditions: 5 µM; treatment time 24 h; reporter: 7TFP
Procedure, shortened: as §1

SW480 [4] = assay: as above; conditions: 5 µM; treatment time 24 h; reporter: 7TFP
Procedure, shortened: as §1

Row | Structure (SMILES) | cell viability (DLD1 [1]) | cell viability (HCT116) | cell viability (SW480 [2]) | TCF/Wnt firefly luciferase reporter signal (DLD1 [3]) | TCF/Wnt firefly luciferase reporter signal (SW480 [4])
1 | CC[C@@]1(O)C(=O)OCc2c1cc1n(c2=O)Cc2cc3ccccc3nc2-1 | 0.91 ± 0.094 | 0.292 ± 0.067 | 0.925 ± 0.041 | 1.01 ± 0.12 | 0.911 ± 0.016
2 | CC1(C)C2CC(=O)[C@]3(C)C(CC[C@@]4(C)[C@H](c5ccoc5)OC(=O)C5OC543)[C@@]2(C)[C@@H](O)C[C@H]1O (stereo not given in full) | 0.996 ± 0.048 | 1.04 ± 0.057 | 0.995 ± 0.05 | 1.01 ± 0.098 | 1.02 ± 0.054
3 | NCC(=O)c1ccccc1 | 0.981 ± 0.11 | 0.999 ± 0.059 | 0.983 ± 0.018 | 0.851 ± 0.14 | 0.917 ± 0.2
4 | CN1C[C@H](C(=O)N[C@]2(C)O[C@@]3(O)[C@@H]4CCCN4C(=O)[C@H](Cc4ccccc4)N3C2=O)C=C2c3cccc4[nH]cc(c34)C[C@H]21 | 0.967 ± 0.09 | 1.11 ± 0.078 | 1.03 ± 0.042 | 1.23 ± 0.25 | 1.16 ± 0.078
5 | CC(C)=CCCC1(C)C=Cc2c(O)c3c(c(CC=C(C)C)c2O1)OC12C(=CC4CC1C(C)(C)OC2(C/C=C(/C)C(=O)O)C4O)C3=O (stereo not given) | 0.911 ± 0.11 | 0.979 ± 0.016 | 0.996 ± 0.1 | 0.848 ± 0.069 | 0.921 ± 0.054
6 | [N-]=[N+]=CC(=O)OC[C@H](N)C(=O)O | 0.717 ± 0.18 | 0.887 ± 0.092 | 1.07 ± 0.028 | 0.977 ± 0.047 | 0.989 ± 0.044
7 | S=C=NCc1ccccc1 | 0.961 ± 0.053 | 0.928 ± 0.039 | 0.959 ± 0.012 | 0.748 ± 0.17 | 0.822 ± 0.071
8 | NNCc1ccccc1 | 1.08 ± 0.12 | 1.1 ± 0.13 | 1.06 ± 0.028 | 1.07 ± 0.057 | 1.03 ± 0.093
9 | CC(=O)O[C@@H]1CC2C(C)(C)[C@H](O)C=C[C@]2(C)C2CC[C@]3(C)C(=CC(=O)O[C@H]3c3ccoc3)[C@@]21C (stereo partly drawn) [3-alpha-HYDROXYDEOXYGEDININ] | 1.08 ± 0.092 | 1.11 ± 0.014 | 1.08 ± 0.11 | 1.04 ± 0.097 | 0.943 ± 0.076
10 | C[C@]12CC[C@H]3[C@@H](CC[C@]4(O)C[C@@H](O)CC[C@]34C=O)[C@@]1(O)CC[C@@H]2C1=CC(=O)OC1 | 0.579 ± 0.021 | 0.502 ± 0.12 | 0.746 ± 0.046 | 0.226 ± 0.12 | 0.58 ± 0.054
11 | C=C1[C@@H]2CCC3[C@@](CC[C@@H]4[C@H](C(=O)O)C[C@@H](O[C@@H]5O[C@H](CO)[C@@H](OS(=O)(=O)O)[C@H](OS(=O)(=O)O)[C@H]5OC(=O)CC(C)C)C[C@@]34C)(C2)[C@@H]1O (stereo not given in full) | 1 ± 0.093 | 1.04 ± 0.061 | 1.01 ± 0.054 | 1.03 ± 0.072 | 0.9585 ± 0.0064
12 | C/C=C(/C)C(=O)O[C@H]1CC[C@@]2(C)[C@@H]3CC[C@H]4[C@]5(O)C[C@H](O)[C@@]6(O)[C@@H](CN7C[C@@H](C)CC[C@H]7[C@@]6(C)O)[C@]5(O)C[C@]42O[C@]13O | 0.9805 ± 0.0064 | 0.892 ± 0.06 | 1.04 ± 0.064 | 1.16 ± 0.064 | 1.185 ± 0.0071
13 | CNC1CC(N)C(O)C(OC2OC(CO)C(O)C3OC4(OC(C(N)CO)C(O)C(O)C4O)OC23)C1O (stereo not given) | 0.983 ± 0.039 | 0.98 ± 0.029 | 0.985 ± 0.017 | 0.979 ± 0.073 | 0.988 ± 0.011
14 | COC(=O)C1=CO[C@@H](C)[C@@H]2CN3CC[C@@]4(C(=O)Nc5ccccc54)[C@H]3C[C@H]12 | 1.1 ± 0.085 | 1.07 ± 0.014 | 1.08 ± 0.035 | 1.02 ± 0.12 | 0.96 ± 0.028
15 | COC1=C[C@@H]2[C@@H]3Cc4ccc(OC)c(O)c4[C@]2(CCN3C)CC1=O | 0.973 ± 0.0085 | 0.925 ± 0.017 | 0.987 ± 0.033 | 1.03 ± 0.11 | 0.997 ± 0.16
16 | Cc1[nH]c2ccccc2c1CN(C)C | 1.05 ± 0.014 | 1.18 ± 0.11 | 1.085 ± 0.0071 | 1.07 ± 0.11 | 1.07 ± 0.057

Row | Structure (SMILES) | cell viability (DLD1 [1]) | cell viability (HCT116) | cell viability (SW480 [2]) | TCF/Wnt firefly luciferase reporter signal (DLD1 [3]) | TCF/Wnt firefly luciferase reporter signal (SW480 [4])
17 | O=C(O)CCC1NCC2CC1CN1CCCCC21 (stereo not given) | 0.999 ± 0.044 | 1.08 ± 0.042 | 0.971 ± 0.023 | 1.27 ± 0.28 | 1.11 ± 0.078
18 | CCCCOC(=O)c1ccccc1C(=O)OCCCC | 0.944 ± 0.044 | 0.98 ± 0.013 | 0.96 ± 0.071 | 0.847 ± 0.16 | 0.939 ± 0.03
19 | CC(=O)OCC1=C(C(=O)O)N2C(=O)[C@@H](NC(=O)CCC[C@@H](N)C(=O)O)[C@H]2SC1 | 0.955 ± 0.13 | 0.906 ± 0.13 | 0.9165 ± 0.0064 | 1.175 ± 0.0071 | 1.09 ± 0.05
20 | CC(C)c1ccc2c(c1O)CC[C@H]1C3=C(CC[C@]21C)C(=O)OC3 | 1.1 ± 0.042 | 1.1 ± 0.099 | 1.09 | 1.04 ± 0.19 | 1.06
21 | CC(C)c1cc2c(c(O)c1O)[C@@]1(C(=O)O)CCCC(C)(C)[C@@H]1CC2 | 0.981 ± 0.013 | 1.03 ± 0.079 | 1.03 ± 0.021 | 1.03 ± 0.021 | 0.944 ± 0.11
22 | COc1cc2c(cc1OC)[C@@H]1C(=O)c3ccc4oc(C(C)C)cc4c3O[C@@H]1CO2 | 0.923 ± 0.052 | 0.875 ± 0.14 | 0.75 ± 0.021 | 0.974 ± 0.028 | 0.749 ± 0.052
23 | COc1cc2c(cc1OC)[C@H](C)NCC2 | 0.962 ± 0.044 | 0.96 ± 0.13 | 0.9455 ± 0.00071 | 1.06 ± 0.085 | 1.07 ± 0.014
24 | COc1ccc2c(c1OC)C(=O)O[C@H]2[C@H]1c2cc3c(cc2CCN1C)OCO3 | 1.06 ± 0.09 | 1.04 ± 0.061 | 0.9915 ± 0.0078 | 1.08 ± 0.028 | 1.03 ± 0.069
25 | CN(C)C(=O)Oc1cccc([N+](C)(C)C)c1 | 1.06 ± 0.089 | 0.979 ± 0.017 | 1.01 ± 0.017 | 1.03 ± 0.15 | 1.09 ± 0.021
26 | COc1cc2c(c3oc4cccc(O)c4c(=O)c13)[C@@H]1C=CO[C@@H]1O2 [Sterigmatocystin] | 1.1 ± 0.16 | 1.17 ± 0.014 | 1.08 ± 0.057 | 0.845 ± 0.25 | 0.902 ± 0.077
27 | COc1cc([C@@H]2c3cc4c(cc3[C@H](O)[C@H]3COC(=O)[C@H]23)OCO4)cc(OC)c1OC | 0.903 ± 0.091 | 0.552 ± 0.075 | 0.95 ± 0.14 | 0.831 ± 0.34 | 0.783 ± 0.061
28 | CN1[C@@H]2C[C@@H](OC(=O)[C@H](CO)c3ccccc3)C[C@H]1[C@@H]1O[C@@H]12 | 1.04 ± 0.042 | 1.07 ± 0.042 | 0.99 ± 0.0099 | 1.02 ± 0.1 | 1.035 ± 0.0071
29 | C=CCSSCC=C | 1.055 ± 0.0071 | 1.045 ± 0.0071 | 1.05 ± 0.078 | 1.1 ± 0.085 | 0.95 ± 0.13
30 | O=C1C=CC(=O)c2c(O)cccc21 | 0.921 ± 0.035 | 0.972 ± 0.033 | 0.961 ± 0.016 | 1.03 | 1.08 ± 0.064
31 | NCC1(CC(=O)O)CCCCC1 | 1 ± 0.083 | 1.08 ± 0.021 | 0.981 ± 0.013 | 1.07 ± 0.057 | 1.1 ± 0.064
32 | COP(=S)(OC)Oc1ccc(Sc2ccc(OP(=S)(OC)OC)cc2)cc1 | 1.025 ± 0.0071 | 1.06 ± 0.014 | 0.987 ± 0.011 | 1.06 ± 0.092 | 1.04 ± 0.014
